The results in this text go back to PubChem BioAssay (NCI).

What all share (experiment): NCI-60 one-dose screen, 48 h (100 = growth as untreated, 0 = no growth, -100 = all killed)
One test deals with NCI-H226 lung. To be noted: 10 µM unless noted.
The next test deals with NCI-H322M lung. The settings on record: 10 µM unless noted.
A further test deals with HOP-62 NSCLC. The settings on record: 10 µM unless noted.
In a further test the test system is NCI-H460 lung. To be noted: 10 µM unless noted.
A further test concerns HOP-92 NSCLC. To be noted: 10 µM.
The subject of a further test is NCI-H522 lung. The settings on record: 10 µM unless noted.
For the next test, the system named is A549/ATCC NSCLC. The settings on record: 10 µM unless noted.
Another test relates to 786-0 renal. The settings on record: 10 µM unless noted.
A further test relates to COLO 205 colon. To be noted: 10 µM unless noted.
In another test the test system is DU-145 prostate. The settings on record: 10 µM unless noted.
The next test relates to K-562 leukemia. To be noted: 10 µM unless noted.
The subject of another test is MALME-3M melanoma. To be noted: 10 µM unless noted.
A further test relates to MDA-MB-231 breast. To be noted: 10 µM unless noted.
Another test relates to RXF 393 renal. The settings on record: 10 µM unless noted.
The test system of another test is SF-268 CNS. To be noted: 10 µM unless noted.
For a further test, the system named is SF-295 CNS. To be noted: 10 µM unless noted.
For the next test, the system named is SF-539 CNS. The settings on record: 10 µM unless noted.
The test system of a further test is UACC-257 melanoma. The settings on record: 10 µM unless noted.
For another test, the system named is M14 melanoma. The settings on record: 10 µM unless noted.
The test system of another test is NCI-H23 lung. To be noted: 10 µM unless noted.

About 83,000 compounds went through this panel and 20% of them were active in at least one assay; those are over-represented in the sample as a whole.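 Cell lines were cultured in 96-well plates, exposed to a single compound concentration, and assessed for percent growth 48 hours later.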 Unmarked numbers belong to inactive results. Calls of active or inactive are those of the source. Rule for the calls: active = growth percent below 10; inactive = the rest.

With `O=c1[nH]c2ccccc2cc1CSc1ccccc1Nc1nccc(-c2ccc(Cl)cc2)n1`, the growth is 94.1% in the test with NCI-H226 lung; 94.1% with NCI-H322M lung; 95.6% in the test with HOP-62 NSCLC; 97.5% in the test on NCI-H460 lung; 83.5% in the test with HOP-92 NSCLC; 97.4% in the test with NCI-H522 lung. The growth with A549/ATCC NSCLC was 95.4%; with 786-0 renal, 101%; in the test with COLO 205 colon, 125%; in the test with DU-145 prostate it was 102%; in the test with K-562 leukemia it was 94.7%; in the test on MALME-3M melanoma, 86.1%. For the same compound, the growth in the test on MDA-MB-231 breast was 84.5%; in the test with RXF 393 renal, 93.5%; in the test with SF-268 CNS it was 94.6%; in the test with SF-295 CNS, 95.5%; in the test on SF-539 CNS it was 82.7%; with UACC-257 melanoma it was 104%. In the test with M14 melanoma, the growth was 108%.

For the compound `Cc1cc(C(NC(=O)CCCCCNc2cccc3c2C(=O)N(C2CCC(=O)NC2=O)C3=O)c2ccc3c(c2)OC(F)(F)O3)c(O)c2ncccc12` (centres undefined), the growth is 72.8% in the test on NCI-H226 lung; 71.1% in the test with NCI-H322M lung; 51.1% in the test on HOP-62 NSCLC; 14.7% with NCI-H460 lung; 4.13% (active) in the test with HOP-92 NSCLC; 72.1% in the test on NCI-H522 lung. Moreover, the growth with A549/ATCC NSCLC was 66.7%; with 786-0 renal it was 79.2%; in the test with COLO 205 colon, 111%; in the test with DU-145 prostate it was 51.9%; in the test on K-562 leukemia it was 30.2%; in the test with MALME-3M melanoma, 84.5%. The growth is 55.2% in the test on MDA-MB-231 breast; 86.4% in the test with RXF 393 renal; 47.8% in the test with SF-268 CNS; 48.2% with SF-295 CNS; 56.3% in the test on SF-539 CNS; 98.5% with UACC-257 melanoma. Moreover, in the test on M14 melanoma, the growth is 70.2%.

On to `CS(=O)(=O)c1ccc(-n2cc(/C=N/O)c(-c3ccccc3)n2)cc1`, for which the growth was 77.1% in the test with NCI-H226 lung; 81.7% in the test on NCI-H322M lung; 89.5% with HOP-62 NSCLC; 93.9% in the test on NCI-H460 lung; 87.9% in the test with HOP-92 NSCLC; 70.3% in the test on NCI-H522 lung. The growth was 77.2% with A549/ATCC NSCLC; 79.1% in the test on 786-0 renal; 83.9% in the test with DU-145 prostate; 64.5% in the test on K-562 leukemia; 97.2% with MALME-3M melanoma; 72.4% in the test with MDA-MB-231 breast. Also, the growth with RXF 393 renal is 78.6%; in the test with SF-268 CNS it was 70.9%; with SF-295 CNS, 87.3%; with SF-539 CNS, 71.1%; in the test on UACC-257 melanoma, 90.1%; in the test on M14 melanoma, 98.1%.

Regarding `C=C1CC[C@@H]2[C@]3(C)COC(c4ccccc4)O[C@@H]3CC[C@@]2(C)[C@@H]1C/C=C1/C(=O)OC[C@H]1O` (some centres undefined), the growth with NCI-H23 lung is 96.8%; in the test with NCI-H322M lung it was 97.1%; with HOP-62 NSCLC, 110%; in the test with NCI-H460 lung, 99.8%; in the test with NCI-H522 lung, 63.5%; with A549/ATCC NSCLC, 92.6%. Moreover, the growth in the test on 786-0 renal is 111%; with DU-145 prostate, 92.1%; with K-562 leukemia, 43.7%; with MALME-3M melanoma it was 110%; in the test on MDA-MB-231 breast it was 99.3%; in the test with RXF 393 renal, 127%. Also, the growth is 97.5% in the test on SF-268 CNS, 102% with SF-295 CNS, 92.1% with SF-539 CNS and 85% in the test on UACC-257 melanoma.

`CC(=O)c1ccc(Nc2nc(SCC(C)C)nc(-c3ccc(F)cc3)c2C#N)cc1`: the growth with NCI-H226 lung is 114%; in the test with NCI-H322M lung, 116%; with HOP-62 NSCLC, 116%; with NCI-H460 lung, 109%; with HOP-92 NSCLC, 118%; in the test with NCI-H522 lung it was 103%. The growth was 109% with A549/ATCC NSCLC; 105% with 786-0 renal; 115% in the test on COLO 205 colon; 113% with DU-145 prostate; 106% in the test with K-562 leukemia; 114% in the test on MALME-3M melanoma. For the same compound, the growth with MDA-MB-231 breast is 106%; with RXF 393 renal, 118%; in the test on SF-268 CNS, 114%; with SF-295 CNS, 118%; in the test with SF-539 CNS it was 105%; in the test with UACC-257 melanoma, 106%. Also, the growth with M14 melanoma was 115%.

As to `COc1cc(OC)cc(C(=O)Nc2cccc(C#Cc3cccc4[nH]nc(N)c34)c2)c1`, the growth in the test with NCI-H226 lung was 30.8%; in the test with NCI-H322M lung it was 53.6%; in the test with HOP-62 NSCLC, 39%; with NCI-H460 lung, 13%; in the test on NCI-H522 lung it was 2.45% (active); in the test on A549/ATCC NSCLC, 33.7%. Also, the growth in the test with 786-0 renal is 46.5%; in the test on COLO 205 colon, 6.38% (active); with DU-145 prostate it was 28.6%; in the test with K-562 leukemia, 8.84% (active); in the test on MALME-3M melanoma, 40.5%; with MDA-MB-231 breast, 19.1%. The growth was -19.4% (active) in the test with RXF 393 renal; 33% with SF-268 CNS; 27.5% in the test on SF-295 CNS; -63.9% (active) in the test with SF-539 CNS; 53.4% in the test with UACC-257 melanoma; -2.56% (active) in the test on M14 melanoma.
